In the library only some 3.9% were active in any assay of this set; here they are far more common.
D1 antag: blocks dopamine activation of the human D1 receptor; actives 3.2% (n = 360,000); HEK293 TREx D1 cells, calcium flux, dopamine EC80; hits give low values; P21728; activity change, negative = inhibition, % at 10 µM; AID 504652; in the data active = activity change below about -30%; also: % is scaled to controls: 0 for no effect and ±100 for the full control effect
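Antagonism measured as reduced calcium response to an EC80 dopamine addition following 180 s compound pre-read; cells were inducible HEK293 Trex D1 plated overnight at 30 C, read kinetically at 1 cycle/sec.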
D1 potentiator: human D1 dopamine receptor positive modulation; HEK293 TREx D1 cells, calcium flux, dopamine EC20 potentiation; potentiation, % at 10 µM; P21728; actives 0.036% (n = 360,000); in the data active = potentiation above about 30%; also: 0% is about no effect
D1 agonist: activates the human D1 dopamine receptor. P21728. HEK293 T-REx D1 cells, calcium flux, agonist mode. activation, % at 2 µM. actives 1% (n = 360,000). AID 504660; in the data active = activation above about 30%; also: 0% is about no effect
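Inducible HEK293 T-REx D1 cells, force-coupled to calcium signalling, were plated at 4000 cells/well with tetracycline and held overnight at 30 C. After no-wash calcium dye loading, compound-evoked calcium rise over 180 s flagged agonists.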
Eya2 inh: inhibitors of human Eya2 phosphatase activity. O00167. recombinant Eya2, OMFP fluorescence dephosphorylation (OMFP is methylfluorescein phosphate). Potency, µM (titrated, usually from 76.9 µM), for inactives: top-dose activity, negative = inhibition, hits mostly inhibitors. actives 0.006% (n = 330,000). AID 488837; also: potency is read from the fitted curve at half-maximal effect; % is scaled to controls: 0 for no effect and ±100 for the full control effect
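Eya2 (0.2 uM) preincubated 10 min at ambient with compound, then OMFP substrate added at 50 uM; 10 min reaction in 50 mM HEPES pH 7.5, 50 mM NaCl, 5 uM MgCl2, 0.05% BSA, 1 mM DTT. Fluorescence read at Ex 485/Em 525 nm.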
USP2a inh: inhibitors of human ubiquitin-specific protease USP2a; O75604; USP2 core, Ub-CHOP2 coupled fluorogenic reporter, 485/531; Potency, µM (titrated, usually from 38.3 µM), without a hit: at the top dose activity change, negative = inhibition, hits mostly inhibitors; actives 0.01% (n = 330,000); AID 463254;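 also: potency is read from the fitted curve at half-maximal effect; plate controls were DMSO wells for no effect and full inhibition by NEM control for full effect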
Target sequence (O75604 whole entry, looked up): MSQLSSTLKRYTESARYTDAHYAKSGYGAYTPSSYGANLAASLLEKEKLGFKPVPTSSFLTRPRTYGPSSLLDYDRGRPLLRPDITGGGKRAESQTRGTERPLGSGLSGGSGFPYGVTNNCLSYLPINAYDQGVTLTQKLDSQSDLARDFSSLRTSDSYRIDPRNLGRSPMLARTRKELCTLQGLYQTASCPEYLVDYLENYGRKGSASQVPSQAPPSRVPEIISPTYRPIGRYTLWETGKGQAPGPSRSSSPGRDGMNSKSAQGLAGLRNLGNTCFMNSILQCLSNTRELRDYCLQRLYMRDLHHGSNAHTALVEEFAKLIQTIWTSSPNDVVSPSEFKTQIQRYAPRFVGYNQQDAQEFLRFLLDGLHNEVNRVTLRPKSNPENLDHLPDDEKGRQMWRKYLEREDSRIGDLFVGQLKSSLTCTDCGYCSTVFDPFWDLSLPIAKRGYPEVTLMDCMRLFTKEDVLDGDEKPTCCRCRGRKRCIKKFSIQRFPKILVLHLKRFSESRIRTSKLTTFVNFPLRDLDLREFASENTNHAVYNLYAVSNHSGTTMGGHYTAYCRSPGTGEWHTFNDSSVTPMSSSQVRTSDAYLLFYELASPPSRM
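USP2 core (10nM final) preincubated 30min RT with compound in 20mM Tris-HCl pH 8.0, 2mM CaCl2, 2mM beta-mercaptoethanol, 0.05% CHAPS; 25nM Ub-CHOP2 plus 25nM reporter substrate added, fluorescence (Ex485/Em531) read after 60min.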
GALK inh: blocks human galactokinase activity | actives 0.007% (n = 270,000) | AID 1868 | Purified GALK, Kinase-Glo residual ATP luminescence | Potency, µM (highest dose often 57.5 µM), without a hit: at the top dose activity change, negative = inhibition, most hits filed as inhibitors; also: potency is read from the fitted curve at half-maximal effect; % is scaled to controls: 0 for no effect and ±100 for the full control effect
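Compounds were pin-transferred into ATP buffer (35 uM final), then GALK plus galactose (5 nM, 100 uM final) was added. After 1 h at room temperature, Kinase-Glo Plus was added and luminescence read after 10 min.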
* hit, by the source's call; ? = inconclusive; nt = no result given; ! = not confirmed by another sample. Unless noted, calls follow the shape of the dose curve; as a rule, active = well fitted inhibition curve with a large enough effect; inconclusive = small, poorly fitted or top-dose-only effect, or effect the other way; inactive = flat fitted curve, though single readings scatter.

SMILES	D1 antag	D1 potentiator	D1 agonist	Eya2 inh	USP2a inh	GALK inh
CCOC(=O)c1ccccc1NC(=O)CCOc1ccccc1	4	-1	-1	nt	nt	nt
COc1cc(C(=O)NC2CC3CCCC(C2)N3Cc2ccccc2)cc(OC)c1OC (stereo not drawn)	0	-5	4	9%	-1%	7%
COc1ccc(NC(=S)NC2CC3CCCC(C2)N3C2CC2)cc1 (stereo not drawn)	-38*	-8	3	9%	-1%	0%
NC(=O)c1ccc[n+](CC(=O)c2ccc(Cl)c(Cl)c2)c1	-83*	-4	-1	-4%	4%	nt
CCOc1ccccc1NC(=O)c1c(NC(=O)c2cccc(C)c2)sc2c1CCCC2	3	1	1	nt	nt	nt
Cc1cccc(N(C)C(=O)CCS(=O)(=O)c2ccc3c(c2)n(C)c(=O)c(=O)n3C)c1	-32*	-5	-1	nt	nt	nt
O=C(N/N=C/c1ccco1)c1cc(-c2ccc(Br)s2)[nH]n1	-1	-7	1	4%	4%	nt
CCOC(=O)c1c(S(=O)(=O)NCC(=O)Nc2cccc(CC)c2)c(C)n(C)c1C	14	-2	1	nt	nt	nt
Cc1cc(Nc2cccc([N+](=O)[O-])c2)n2c(nc3ccccc32)c1C#N	-35*	-7	26	-26%	1%	0%
Cc1cccn2c(=O)c(/C=C3\SC(=S)NC3=O)c(NCCCN3CCOCC3)nc12	2	0	29	-9%	5%	0%
O=S(=O)(Cc1ccc(Cl)cc1)NCc1ccc2c(c1)OCO2	-36*	-2	5	-12%	2%	-6%
O=Cc1c[nH]c2ccccc12	-55*	7	1	nt	nt	nt
CC(C)(C)C(=O)Cn1c(=O)n(-c2ccc(Cl)c(Cl)c2)c(=O)c2c3c(sc21)CCCC3	-11	0	0	nt	nt	nt
CCC(C(=O)N(C)Cc1ccccc1)n1nc(C)c2sc3ccccc3c2c1=O (stereo not drawn)	4	2	2	nt	nt	nt
CS(=O)(=O)c1ccc(C(=O)OCC(=O)NC(=O)C2CCCCC2)cc1[N+](=O)[O-]	-33*	-4	7	-5%	1%	-1%
Cc1nnc(SCC(=O)NC2CCCc3c2cnn3-c2ccccc2F)o1 (stereo not drawn)	-39*	-1	1	-5%	4%	0%
Cc1ccc2cc(CCNC(=O)c3cccs3)c(=O)[nH]c2c1C	-31*	-4	-3	-5%	0%	nt
CO/N=C/CC(=O)Nc1ccc(F)cc1F	25	0	0	1%	0%	2%
COc1ccc(CCNC(=O)c2ccc(S(=O)(=O)N(C)c3ccccc3)cc2)cc1OC	-4	2	3	-7%	-1%	-4%
CCOc1ccc(-n2cc(-c3ccccc3)c3c(=O)[nH]cnc32)cc1	-68*	-9	1	4%	-1%	10%
Cc1ccc(NC(=O)Cn2c(=O)n(CC(=O)NCCc3ccccc3)c(=O)c3ccccc32)cc1C	-4	0	3	nt	nt	nt
O=C(CCCn1c(=O)[nH]c2ccccc2c1=O)N1CCN(c2ccccc2)CC1	-37*	-6	-1	nt	nt	nt
Cc1cccc(-c2nn(-c3ccccc3)cc2C(=O)N(C)CC(=O)Nc2ccc(N3CCOCC3)cc2)c1	-71*	-3	-1	9%	0%	nt
COc1ccc(-c2nc3ccccc3c(=O)n2O)cc1	-3	-6	3	-5%	0%	nt
CCOC(=O)C(CC)n1nc(C)c2c(C)n(-c3ccc(C)cc3)nc2c1=O (stereo not drawn)	-48*	-4	5	nt	nt	nt
CC1=C(C(=O)N2CCOCC2)C(c2ccc(Br)cc2)NC(=S)N1c1ccccc1 (stereo not drawn)	-42*	-5	1	-1%	-1%	6%
CCOc1ccc(C(=O)NC2CC3CCCC(C2)N3CC(C)C)cc1 (stereo not drawn)	3	11	5	6%	1%	7%
CC(=O)Nc1ccc(N(CC(=O)NC2CCCC2)C(=O)CCC(=O)Nc2cc(C)on2)cc1	-13	-7	2	-9%	4%	4%
